This is an account of results in PubChem BioAssay (EPA / NIEHS).

Active and inactive are the calls of the source. The calls were made as follows: active = hit-call score of the fitted dose curve at least 0.9, where 1 is the maximum; inactive = score below 0.9.

The experiment can be described thus: CCTE_Simmons_MITO_max_resp_rate: CCTE's HepG2 Seahorse XF Respirometric Screening Assay at Maximal Respiratory State [uncoupled], Simmons Lab (AID 2284002). As to conditions: actives raise or lower the signal. As to the method:
CCTE_Simmons_MITO is cell-based, respirometric assay using HepG2 cells and a Seahorse XF Analyzer to measure oxygen consumption rates over four temporal phases spanning a total of 72 minutes: pre-injection (pre-treatment), basal (following test compound injection), maximal (following FCCP uncoupler injection), and inhibited (following rotenone/antimycin A injection)CCTE_Simmons_MITO_max_resp_rate is one of 4 assay components calculated from the CCTE_Simmons_MITO assay. It is designed to make measurements of maximal respiration using a form of respirometric reporter, as detected with […] signals by Seahorse XF96 technology. Data from the assay component CCTE_Simmons_MITO_max_resp_rate was analyzed at the endpoint, CCTE_Simmons_MITO_max_resp_rate_OCR, with bidirectional fitting relative to DMSO as the negative control and baseline of activity. Using a type of respirometric reporter, measures of maximal respiration for gain or loss-of-signal activity can be used to understand cellular oxygen consumption as it relates to cellular respiration. To generalize the intended target to other relatable targets, this assay endpoint is annotated to the mitochondria intended target family, where the subfamily is respiration.
Test chemicals were administered as a titrated series of 7 concentrations from 125 nM up to 100 uM [final] prior to kinetic endpoint detection at 6 minute intervals [3 min mix followed by 3 minutes measure] for 72 minutes. Three biological replicates of technical singles were run for every chemical concentration tested. Dimethylsulfoxide [DMSO] was used as the vehicle control. The electron transport chain inhibitor fenpyroximate was used as the positive control for decreased basal respiration and was administered as a titrated series of 6 concentrations from 250 nM up to 2.75 uM [final] with technical triplicates for the top concentration only. The uncoupler 2,4-dintirophenol was used as the positive control for increased basal respiration and was administered as a titrated series of 6 concentrations from 938 nM up to 40 uM [final] with technical triplicates for the top concentration only. A Seahorse XF Analzyer is required to measure the response.
As to `Oc1cc2ccccc2c2ccccc12`, the molecule was called inactive.
Take `Nc1cccc2c(N)cccc12`: the call was inactive.
Broadly, the AC50 is the concentration giving half of the maximal activity seen. As for `CC[C@H](c1ccc(O)cc1)[C@@H](CC)c1ccc(O)cc1`, the AC50 is 30 µM (active).
On to `OC1CCC(C2CCCCC2)CC1` (stereo not drawn), for which the molecule was called inactive.
As to `CCCCCCCCCCCCN1CCCC1=O`, the AC50 is 34.8 µM (active).
In the case of `NC(=O)N(O)[C@@H]1C=C[C@H](Oc2cccc(Oc3ccc(F)cc3)c2)C1`, the AC50 was 32.4 µM (active).
Still for that read-out and setting: under `Cc1cc(CCN2CCN(c3nsc4ccccc34)CC2)cc2c1NC(=O)CC2(C)C` stands 17 µM (active).
Still for that read-out and setting: under `NC(=O)N1C(=O)C(C(=O)c2cc(Cl)cs2)c2cc(F)c(Cl)cc21` (stereo not drawn) stands 17.7 µM (active).
Take `O=C(O)Cc1cc(I)c(Oc2cc(I)c(O)c(I)c2)c(I)c1`: the molecule was classed as inactive.
Still for that read-out and setting: then `CCCOC(=O)c1ccc(O)cc1`, with “inactive”.
On the same count and under the same terms, then `CN1CCN(c2ccccc2/C=C2\SCCN(c3ccc(Cl)c(Cl)c3)C2=O)CC1`, with “inactive”.
Consider `CCc1nn(C2CCCCC2)c2cc(C3(C#N)CCC(C(=O)O)CC3)ccc12` (stereo not drawn), for which the AC50 is 25 µM (active).
As to `O=[N+]([O-])c1ccc(O)cc1`, the call was inactive.
